# Screening results as filed in PubChem BioAssay.
# Epigenetic reg: epigenetic control regulation, reporter derepression. murine LDR cells, GFP reporter derepression, 30 h. Potency, µM (top dose mostly 53.9 µM), for the others: at the top dose GFP activation, most hits filed as activators. 0.2% of 280,000 active; note: % of control where 0% means no effect; nearly all actives have a fitted effect of over 60% in size
#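 Reporter derepression read as number of fluorescent GFP-positive objects, 20-120 um in size, counted by laser-scanning cytometer. Mouse LDR line with an epigenetically silenced CMV-GFP locus; compound incubation 30 h, 37 C.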
# VP16 counter: counter-screen for ROR gamma inhibitors: Gal4-VP16 reporter. Drosophila S2 Gal4-VP16 UAS-luciferase, luminescence, 20 h. Potency, µM (titrated, usually from 53.6 µM), for inactives: top-dose activity, negative = inhibition, most hits filed as inhibitors. 3.5% of 310,000 active. AID 2546;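 note: Gal4-VP16 expression switched on by copper sulfate through the metallothionein promoter; % is set by controls: 0 for no effect and ±100 for the full control effect; nearly all actives have a fitted effect of over 50% in size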
# Sfp PPTase inh: blocks B. subtilis Sfp PPTase activity. Q9F4F7. Biochemical Sfp PPTase activity, qHTS. Potency, µM, without a hit: largest response in the series, negative = inhibition, actives largely listed as inhibitors. 3.5% of 310,000 active;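 note: the enzyme is Sfp with the accession as filed and its product quenches rhodamine fluorescence; 0% = enzyme reaction without inhibitor and -100% = no enzyme wells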
#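 Fluorescence-quenching assay with 15 nM Sfp, 5 uM rhodamine-CoA and 12.5 uM BHQ-2-labelled ybbR peptide in pH 7.6 Hepes/MgCl2 buffer. Enzyme was pre-incubated with compound for 15 min at room temperature. Rate was taken from the 30-min fluorescence change (525/598 nm).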
# ClpP mod: qHTS Assay for Activators of ClpP; purified B. subtilis ClpP, FRET peptide cleavage, 20 min; Potency, µM (titrated, usually from 57.5 µM), inactives show top-dose activity change, negative = active; 1.9% of 340,000 active; active = well fitted falling curve with a large enough effect; inconclusive = small, poorly fitted or top-dose-only effect; inactive = no such curve, though single readings can be large or run the other way; note: the source files actives as falling curves though it sought activators and does not explain the sign; nearly all actives have a fitted effect of over 65% in size
# Target sequence (P80244 whole entry, looked up): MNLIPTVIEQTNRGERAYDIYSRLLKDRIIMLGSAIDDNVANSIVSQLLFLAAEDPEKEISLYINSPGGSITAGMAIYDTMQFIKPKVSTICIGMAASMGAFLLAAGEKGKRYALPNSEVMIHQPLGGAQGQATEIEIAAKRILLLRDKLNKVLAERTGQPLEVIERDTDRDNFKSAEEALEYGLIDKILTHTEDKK
#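 Buffer: 100 mM Tris/HCl pH8, 100 mM KCl, 0.05% low protease BSA, 2.5% glycerol, 0.01% Tween-20. ClpP 10 microg/mL final; 20 min RT; delta FRET normalized to ADEP and DMSO controls.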
# PINK1 expr mod: modulators of PINK1 expression | PINK1 immunofluorescence, high-content cytometry, 24 h | Potency, µM (series often up to 76.6 µM), for the others: top-dose activation (PINK1 increase), hits mostly activators | 0.2% of 410,000 active | AID 624263; active = well fitted activation curve with a large enough effect; inconclusive = small, poorly fitted or top-dose-only effect; cell line not stated here; note: % of control where 0% means no effect; nearly all actives have a fitted effect of over 65% in size
#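 Stable cell line treated 24 h with compounds at 5 concentrations (CCCP controls), then fixed and immunostained for PINK1 plus nuclear and cell stains; PINK1 immunofluorescence quantified by laser-scanning microplate cytometry.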
# RORgamma inh: inhibitors of mouse ROR gamma transcriptional activity | P51450 | Potency, µM (highest dose often 53.6 µM), inactives show at the top dose activity change, negative = inhibition, most hits filed as inhibitors | Drosophila S2 Gal4-RORgamma UAS-luciferase reporter, 20 h | AID 2551 | 5.4% of 310,000 active; note: % is set by controls: 0 for no effect and ±100 for the full control effect; nearly all actives have a fitted effect of over 60% in size
# Target sequence (P51450 whole entry, looked up, the tested form may be a part): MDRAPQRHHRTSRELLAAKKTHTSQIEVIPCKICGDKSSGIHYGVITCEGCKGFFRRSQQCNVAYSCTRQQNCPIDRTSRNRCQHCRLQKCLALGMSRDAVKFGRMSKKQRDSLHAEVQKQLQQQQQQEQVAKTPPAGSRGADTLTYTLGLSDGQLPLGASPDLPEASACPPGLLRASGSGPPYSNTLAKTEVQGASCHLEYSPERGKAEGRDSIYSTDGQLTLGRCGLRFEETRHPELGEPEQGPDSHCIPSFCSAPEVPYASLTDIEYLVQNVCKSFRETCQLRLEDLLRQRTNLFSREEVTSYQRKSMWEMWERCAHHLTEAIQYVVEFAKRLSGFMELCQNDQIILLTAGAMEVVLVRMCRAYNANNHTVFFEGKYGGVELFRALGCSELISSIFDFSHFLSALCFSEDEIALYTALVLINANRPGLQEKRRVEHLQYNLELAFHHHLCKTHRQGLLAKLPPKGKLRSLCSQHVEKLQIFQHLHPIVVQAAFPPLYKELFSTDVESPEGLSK
#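 Stable Schneider cell line, Gal4 DNA-binding domain fused to ROR gamma, UAS-luciferase. Cmpd 1 hr RT → CuSO4 700 uM final → 20 hr RT → luciferase reagent 10 min → luminescence.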
# * marks the source's active call; other numbers are inactive results; ? = inconclusive; / = not tested or not shown; ! = not active in a repeat; [ ] = dose if it differs, or a comment. A selection: hits, their analogues and other compounds. The true share with any hit is near 8.1%. Unless noted, calls come from the whole dose curve; as a rule, active = well fitted curve in the direction sought with a large enough effect; inconclusive = small, poorly fitted or top-dose-only effect, or another doubt; inactive = no such curve, though single readings can be large; an effect the other way counts as inactive or inconclusive. Potency is the fitted concentration of half-maximal effect.
SMILES,Epigenetic reg,VP16 counter,Sfp PPTase inh,ClpP mod,PINK1 expr mod,RORgamma inh
Cc1ccc2c(c1)C1CN(C)CCC1N2C(=O)COc1ccccc1F (stereo unspecified),-3.1%,0.5%,5.9%,/,2.6%,-0.9%
CCCCOCCCNc1ncnc2c1[nH]c1ccccc12,1.6%,10µM*,-0.5%,28.2µM*,7.2%[38.3 µM],?
COc1ccnc(Oc2ccccc2)c1C#N,-1.0%,-3.4%,6.1%,0.1%,4.4%[38.3 µM],3.9%
Cc1ccc2c(c1)-c1cc(C)nn1C(c1sccc1C)N2 (stereo unspecified),-0.7%,7.3%,-5.0%,15.8µM*,3.4%,1.5%
CCCNC(=O)c1ccccc1NS(=O)(=O)c1ccc(OC)c(OC)c1,0.0%,4.9%,22.3%,31.6µM*,1.5%,-10.6%
CCN(CC)c1ccc(NC(=O)CSc2nnc(C)c(=O)[nH]2)cc1,0.0%,/,/,2.4%,0.1%,/
O=C(O)c1ccccc1NCc1ccncc1,0.1%,-11.8%,1.7%,14.1µM*,4.0%[38.3 µM],-8.2%
CCc1ccc(N(CC(=O)NC2CCCCC2)C(=O)CCC(=O)Nc2ccccn2)cc1,/,14.7%,7.5%,15.8µM*,5.6%,-19.1%
C/C(=N\NC(=O)c1nonc1N)c1cccs1,0.0%,1.3%,-6.2%,0.9%,0.0%,0.316µM*
C=C1c2cccc(C(F)(F)F)c2O[C@H](C(=O)OCC)C1OC (mixture of isomers),2.5%,0.4%,0.7%,/,/,-0.9%
Cc1cc(C(F)F)nn1CC(=O)NC1C(=O)N2C(C(=O)O)=C(CSc3nnnn3C)CSC12 (stereo unspecified),-0.3%,-4.4%,56.2µM*,/,0.5%,-15.4%
NC(=S)N/N=C/c1cccc(Br)c1,0.9%,?,-7.1%,-1.1%,-1.2%,5.62µM*
CC(C)(C)C(=O)NCCc1csc2nc(-c3ccc(F)cc3)nn12,-1.6%,/,/,-1.1%,0.6%,/
COc1cccc(C2C(C(=O)Nc3ccccc3)=C(C)N=c3s/c(=C/c4ccc(OCC(=O)O)cc4)c(=O)n32)c1 (stereo unspecified),-1.9%,-4.2%,1.0%,-1.2%,3.1%,12.0%
COC(=O)c1[nH]c2ccc(C)cc2c1NC(=O)CN1CCCC(C)(C)C1,-1.1%,-6.3%,8.1%,17.8µM*,0.1%,-24.7%
CCOC(=O)C1=C(C)N(C)C(=S)NC1c1ccc(Cl)cc1 (stereo unspecified),-1.9%,3.55µM*,-10.3%,0.2%,1.5%,?
COc1cccc(CNC(=O)C(NS(=O)(=O)c2cccs2)C(C)C)c1 (stereo unspecified),-0.3%,/,/,-0.2%,-0.1%,/
CC(=O)OCCCNc1cc(Sc2nc3ccccc3s2)c2nonc2c1[N+](=O)[O-],7.3%,5.01µM*,2.51µM*,1.5%,3.9%,3.55µM*
CC(C)c1nnc(NC(=O)c2nc(S(=O)(=O)Cc3ccccc3)ncc2Cl)s1,1.9%,11.2µM*,-7.2%,0.0%,-1.0%,22.4µM*
CCOC(=O)c1c(S(=O)(=O)N2CCC(C(=O)Nc3ccccc3OC)CC2)c(C)n(CC)c1C,-1.3%,/,/,0.1%,-0.7%,/
CCc1ccc(NC(=O)N(Cc2cn(CC)c3ccccc23)C2CCCCC2)cc1,-2.5%,/,/,-22.3%,-0.8%,/
CCN(CC)c1nc(N)c2c(N)n(-c3ccccc3C)c(=S)c(C#N)c2c1C#N,-1.0%,0.4%,?,2.7%,-2.2%,0.0%
CC(C)(Oc1ccc(Cl)cc1)C(=O)OCn1nnc2ccccc2c1=O,-0.8%,2.51µM*,-3.3%,-0.3%,0.7%,?
CCN(CC)Cc1c(O)ccc2c(=O)c(Oc3ccccc3OC)coc12,3.2%,-11.8%,11.4%,17.8µM*,1.7%,-14.6%
CCOc1ccc(CCNC(c2nnc(-c3ccccc3)o2)c2ccccc2Cl)cc1OCC (stereo unspecified),1.0%,/,/,-1.7%,5.9%,/
SMILES,Epigenetic reg,VP16 counter,Sfp PPTase inh,ClpP mod,PINK1 expr mod,RORgamma inh
CCOC(=O)c1cc(S(=O)(=O)NCc2ccc(Cl)cc2)[nH]n1,-1.7%,/,/,-1.4%,-1.1%,/
COc1ccc(CCNC2CC(=O)N(CCc3ccccc3)C2=O)cc1 (stereo unspecified),-4.7%,-4.6%,-10.7%,-2.4%,10.4%[38.3 µM],-5.5%
Cc1ccc(NCC(=O)c2ccc([N+](=O)[O-])cc2)cc1,-0.1%,-12.7%,20µM*,-24.4%,1.9%,-14.7%
COc1cnc(-c2ccccn2)nc1N(C)c1ccccc1,/,?,50.1µM*,/,-0.4%,7.94µM*
Cc1ccc(NC(=O)c2c(C)oc3ccc(O)c(CN4CCCC4)c23)c(C)c1,-1.9%,/,/,-5.4%,0.4%,/
CC(C)(C)OC(=O)CNC(=O)c1[nH]cnc1C(=O)Nc1ccc(CNC(=O)OC(C)(C)C)cc1,12.8%,?,29.6%,-22.2%,-1.0%,11.2µM*
O=C(NNC(=S)Nc1cccc(C(F)(F)F)c1)c1ccccc1Cl,0.0%,10µM*,-2.5%,3.6%,?,12.6µM*
CC(=O)Nc1ccc(S(=O)(=O)NCc2ccc3c(c2)CCN3C(C)=O)cc1,8.5%,/,/,0.0%,1.2%,/
Cc1ccc(Cn2c(=N)n(CC(O)COc3ccccc3)c3ccccc32)cc1 (stereo unspecified),-5.4%,7.08µM*,22.4µM*,0.8%,-3.2%,5.01µM*
CC1(C)C(=O)C2(CCCCC2)C(=O)OC1c1cccn1-c1ccc([N+](=O)[O-])cc1 (stereo unspecified),-1.1%,0.8%,7.1%,31.6µM*,12.7%,-5.9%
O=C(CSc1nc2ccccc2nc1Cc1ccccc1)Nc1ccccc1C(F)(F)F,-1.6%,/,/,-3.7%,8.2%,/
O=C(CNC(=S)N(Cc1ccccc1)Cc1ccccc1F)NCc1ccccc1,-0.5%,-11.0%,13.1%,?,24.3%,20.9%
O=C(Nc1nc2c(F)cc(F)cc2s1)C1CC(=O)N(Cc2ccco2)C1 (stereo unspecified),-1.1%,28.4%,10µM*,-6.2%,1.2%,3.4%
Cc1ccc(NC(=O)N2CCc3ccccc32)cc1,3.0%,10µM*,-10.4%,0.0%,-0.3%,?
N[C@@H](C(=O)O)c1ccc(C(=O)O)c(O)c1,5.8%,3.1%,11.9%,/,/,-3.3%
Cc1cccc(C(=O)NN2S(=O)(=O)c3ccccc3S2(=O)=O)c1,-3.7%,42.9%,50.1µM*,-1.3%,-0.3%,-32.3%
CCc1cc(=O)oc2cc(OCC(N)=O)c(Cl)cc12,-0.5%,-5.5%,12.1%,31.6µM*,1.3%,5.9%
Cc1nn(Cc2noc(C(=O)NCc3cccc(F)c3)n2)c(C)c1Br,-1.1%,/,/,-0.6%,-4.9%,/
COc1cc(NC(=O)Cn2c(=O)n(Cc3ccccc3OC)c(=O)c3cccnc32)cc(OC)c1,2.7%,/,/,-26.2%,-2.1%,/
CCC1(C2CCN(C(=O)c3ccc4ccccc4c3)CC2)NC(=O)N(CCc2scnc2C)C1=O (stereo unspecified),/,/,/,/,0.9%,/
CC(C)c1ccccc1-n1c(SCC(=O)c2ccc3c(c2)NC(=O)CO3)nc2ccccc2c1=O,-1.2%,6.9%,5.9%,/,6.1%,2.82µM*
Cc1cc(O)c(C(C)C)cc1N=Cc1ccccc1O,0.0%,?,14.1µM*,-2.7%,0.5%,-81.6%
